The nature of test [1]: Primary qHTS for inhibitors of nuclear receptor binding SET domain protein 2 (NSD2) in an isogenic RCH-ACV NSD2 p.E1099K mutant (9B) (AID 1645876). (In general: In qHTS, concentration-response curves come from the screen itself.)
A short description of test [2]: Primary qHTS for inhibitors of nuclear receptor binding SET domain protein 2 (NSD2) in an RCH-ACV wild type WT cells (2C) (AID 1645877).

Structures are written as SMILES. Inconclusive results are not listed. Unmarked numbers belong to inactive results. The source made the active and inactive calls. Calls come from the whole dose curve; as a rule, active = well fitted curve in the direction sought with a large enough effect; inconclusive = small, poorly fitted or top-dose-only effect, or another doubt; inactive = no such curve, though single readings can be large; an effect the other way counts as inactive or inconclusive. Where a SMILES comes first, the peptide text is derived from it. [ ]: non-standard residue; d: D form. PhLac = O=C(O)[CH](O)Cc1ccccc1; NMeV = CN[CH](C(=O)O)C(C)C
% is set by controls: 0 for no effect and ±100 for the full control effect.
Note: nearly all actives have a fitted effect of over 70% in size.

Consider `CN1CC[C@@H](NC(=O)Nc2ccc(C#N)cc2)C[C@@H]1c1nc2ccccc2[nH]1`, for which the Potency entry in test [1] and in test [2] was “inactive” each time.
Turning to `CO[C@H]1C=C2C(CC[C@H](O[C@@H]3O[C@H](CO)[C@@H](O)[C@@H](O)[C@H]3O)C2(C)C)[C@]2(C)CC[C@]3(C)C([C@H](C)C(O)C(C=C(C)C)O[C@@H]4O[C@H](CO)[C@@H](O)[C@@H](O)[C@H]4O)CC[C@@]3(C)C12` (stereo not given in full), the outcome in test [1] and in test [2] was “inactive [at 9.23 µM]” in each case.
On to `CC1[C@@H](O)[C@@H](O)C2[C@]3(C)C(C[C@H]4OC(=O)[C@H](O)[C@]1(O)[C@@]24C)C(C)(O)C[C@H](O)[C@H]3O` (stereo not given in full), for which the Potency result in test [1] and in test [2] was “inactive” throughout.
With `CC1(C)CC[C@]2(C(=O)O[C@@H]3O[C@H](CO)[C@@H](O)[C@H](O)[C@H]3O)CC[C@]3(C)C(=CCC4[C@@]5(C)C[C@@H](O)[C@H](O)[C@@](C)(CO)C5CC[C@]43C)C2C1` (stereo not given in full), the Potency result in test [1] and in test [2] was “inactive” in each case.
As for `COC(=O)C1=CO[C@@H](O[C@@H]2O[C@H](CO)[C@@H](O)[C@H](O)[C@H]2O)[C@@H]2[C@@](C)(O)[C@@H](O)C[C@]12O`, the Potency result in test [1] and in test [2] was “inactive” in each case.
For `CC1=C2C(=O)O[C@@H](c3ccoc3)[C@]2(C)CCC1`, the Potency entry in test [1] and in test [2] was “inactive” throughout.
As for `CC(=O)OC1C(O)C(C)=C(CCC(C)CC(=O)O)C2(C)CCCC(C)(C)C12` (stereo not given), the Potency result in test [1] and in test [2] was “inactive” in each case.
For `C[C@@H](O)[C@H](N)C(=O)N1CCC[C@H]1C(=O)N1CCC[C@H]1C(=O)N[C@H](C(N)=O)[C@@H](C)O` (H-TPPT-NH2), in test [1], the activity change, negative = viability loss is 0.764% [at 9.23 µM]. Besides, the activity change, negative = cell killing in test [2] is -0.759% [at 9.23 µM].
For `CCOC(=O)[C@H](CCc1ccccc1)N[C@@H](C)C(=O)N1C2CCCCC2C[C@H]1C(=O)O` (stereo not given in full), the Potency entry in test [1] and in test [2] was “inactive” in each case.
In the case of `OC[C@H]1O[C@@H](OCCc2ccc(O)cc2)[C@H](O)[C@@H](O)[C@@H]1O`, the Potency entry in test [1] and in test [2] was “inactive” each time.
With `COc1cc(C2c3cc(O)c(OC)cc3CC(CO)C2CO)ccc1O` (stereo not given), the Potency entry in test [1] and in test [2] was “inactive” in each case.
For the molecule `CCC(CCO[C@@H]1O[C@H](CO[C@H]2OC[C@](O)(CO)[C@H]2O)[C@@H](O)[C@H](O)[C@H]1O)C(C)(C)O` (stereo not given in full), the Potency entry in test [1] and in test [2] was “inactive” in each case.
Consider `C=CCc1ccc(O[C@@H]2O[C@H](CO[C@@H]3O[C@H](CO)[C@@H](O)[C@H](O)[C@H]3O)[C@@H](O)[C@H](O)[C@H]2O)c(O)c1`, for which the Potency result in test [1] and in test [2] was “inactive” each time.
As for `CC(C)C(C(=O)N1CCCC1C(=O)O)N(C)C(=O)C(O)Cc1ccccc1` (stereo not given) (H-[PhLac]-[NMeV]-Pro-OH; configuration not given here), the Potency entry in test [1] and in test [2] was “inactive” in each case.
With `O=C(/C=C/c1ccc(O)cc1)OC[C@H]1O[C@@H](OC(=O)/C=C/c2ccccc2)[C@H](O)[C@@H](O)[C@@H]1O`, the Potency result in test [1] and in test [2] was “inactive” each time.
On to `COc1cc(C[C@H]2COC(=O)[C@@H]2Cc2ccc(O)c(OC)c2)ccc1O`, for which the Potency entry in test [1] and in test [2] was “inactive” throughout.
Turning to `CC(C)C1=CC2=CCC3[C@](C)(CCC[C@@]3(C)C(=O)O)C2CC1O` (stereo not given in full), the Potency result in test [1] and in test [2] was “inactive” in each case.
`C=CC(C)(C)C12CC3C(=O)NC(Cc4cnc[nH]4)C(=O)N3C1Nc1ccccc12` (stereo not given): the Potency result in test [1] and in test [2] was “inactive” throughout.
Regarding `CCC(C)(O)C(O)C(=O)OCc1ccc(O[C@@H]2O[C@H](CO)[C@@H](O)[C@H](O)[C@H]2O)cc1` (stereo not given in full), the Potency result in test [1] and in test [2] was “inactive” throughout.
With `COc1ccc(/C=C/C(=O)O[C@@H]2[C@@H](O)[C@H](C)O[C@@H](OC3C4C=COC(O[C@@H]5O[C@H](CO)[C@@H](O)[C@H](O)[C@H]5O)C4C4(CO)OC34)[C@@H]2O)cc1OC` (stereo not given in full), the Potency result in test [1] and in test [2] was “inactive” each time.
Consider `C=C(C)[C@H]1C[C@@H](O)C(=C)CC[C@@H](O)C(=C)[C@@H](O)C1`, for which the Potency result in test [1] and in test [2] was “inactive” each time.
As for `CC[C@H]1OC(=O)[C@H](C)[C@@H](O[C@H]2C[C@@](C)(OC)[C@@H](O)[C@H](C)O2)[C@H](C)[C@@H](O[C@@H]2O[C@H](C)C[C@H](N(C)C)[C@H]2O)[C@@](C)(O)C[C@@H](C)[C@@H]2N[C@@H](COCCOC)OC([C@H]2C)[C@]1(C)O`, the Potency result in test [1] and in test [2] was “inactive” in each case.
On to `CC(c1c[nH]c2ccccc12)C(O)C(=O)O` (stereo not given), for which the Potency result in test [1] and in test [2] was “inactive” each time.
For the molecule `COc1cc2c(cc1O)C1(Cc3ccc4c(c3C1=O)OCO4)N(C)CC2` (stereo not given), the Potency entry in test [1] and in test [2] was “inactive” throughout.
For `CC(C)CC(=O)OC[C@H]1O[C@@](COC(=O)CC(C)C)(O[C@H]2O[C@H](CO)[C@@H](O)[C@H](O)[C@H]2OC(=O)CC(C)C)[C@@H](OC(=O)CC(C)C)[C@@H]1O`, the Potency result in test [1] and in test [2] was “inactive” in each case.
